# Assay results as given in PubChem BioAssay (NCATS).
# Values joined by “and” are separate entries in the source; they are usually repeats but may differ in a detail not shown here. Equal values may be shown once. Inconclusive results are not listed. Where a call stands in place of a potency, no number is given. Active and inactive are the calls of the source. Calls follow the shape of the dose curve; as a rule, active = well fitted cell-killing curve with a large enough effect; inconclusive = small, poorly fitted or top-dose-only effect; inactive = no such curve, though single readings can be large or run the other way. Peptide text beside a SMILES is read from it.
# Assay: qHTS of pediatric cancer cell lines to identify multiple opportunities for drug repurposing: Primary screen for MG 63 (6-TG R) cells (AID 1347105); also: nearly all actives have a fitted effect of over 50% in size
# Conditions: MG 63 (6-TG R) viability, CellTiter-Glo, 48 h; series mostly up to 46 µM
# Description: Drug repurposing or repositioning has been offered as a strategy for drug development in oncology programs. This approach has special potential for childhood cancers and other rare or orphan diseases, where the expected return on new drug development has been a disincentive to pharmaceuticals. […] In this project we exploit the poly-pharmacology of drugs to discover new indications via phenotypic screening of a panel of 19 well-characterized cell lines derived from solid tumors seen in children and adolescents. The goal is to identify approved drugs with previously unrecognized anticancer properties that has the potential to reveal new mechanisms and biological processes involved in carcinogenesis or drug resistance. We employed a titration-based paradigm (quantitative high-throughput screening or qHTS), where all compounds were tested at multiple concentrations for their effect on cell viability. Concentration-response curves (CRCs) were derived directly from the primary screen, and both potency and efficacy values were used to identify compounds with robust bioactivity profiles. We screened the NIH Chemical Genomics Center (NCGC) Pharmaceutical Collection (NPC) and Mechanism Interrogation Plate (MIPE) small molecule collections of approved and investigational compounds against these cell lines; and measured metabolically active cells after 48 hours of compound treatment as a proxy for cell viability. […] Assay Submitter: Nathalia J. Martinez, National Center for Advancing Translational Sciences, National Institutes of Health, Rockville, MD, USA; email: natalia.martinez@nih.gov Shen, M et al. Quantitative high-throughput phenotypic screening of pediatric cancer cell lines identifies multiple opportunities for drug repurposing. Oncotarget 2017 Dec 19;9(4):4758-4772. PMID 29435139.
# The cells were obtained from University of North Carolina (UNC), Pediatric Preclinical Testing Program (PPT), and Coriell Institute (CI). qHTS cell viability assay: Cells were assayed in growth media at a density of 500-1,000 cells/well. Five microliters of cells were dispensed into 1,536-well, white, solid-bottom, TC-treated plates (Greiner Bio One) using a multidrop dispenser and incubated at 37 degrees C, 5% CO2, under a humidified atmosphere for 5 hours. Twenty-three nanoliters of compounds and controls (neutral control DMSO or positive control bortezomib at final concentration of 2.3 µM) were subsequently transferred by Kalypsys pintool. For primary screens, the MIPE collection was tested at 11-point dilutions (final concentrations range from 0.78 nM to 46 µM) and the NPC collection at 8-point dilutions (final concentrations range from 0.59 nM to 46 µM). Compounds tested in follow-up screens were assayed at 11-point dilutions. Cells were incubated for 48 hours, followed by addition of 3 µL of CellTiter-Glo (Promega). After a 15 min incubation at room temperature, samples were analyzed for luminescence intensity using a ViewLux High-throughput CCD imager equipped with clear filters.
# Potency is read from the fitted curve at half-maximal effect.
row,SMILES,Potency
1,Cc1cc(C2CCCCC2)n(O)c(=O)c1,13.3 µM (active) and 23.5 µM (active)
2,C[Se]CCC(N)C(=O)O (stereo not given),inactive
3,CC(=O)NC[C@H]1CN(c2ccc(N3CCOCC3)c(F)c2)C(=O)O1,inactive
4,CN(C)C(=O)COC(=O)Cc1ccc(OC(=O)c2ccc(N=C(N)N)cc2)cc1,inactive
5,CCCCN(CCCC)CCC(O)c1cc2c(Cl)cc(Cl)cc2c2cc(C(F)(F)F)ccc12 (stereo not given),inactive
6,NNc1nncc2ccccc12,inactive
7,CN(c1nccc(=O)[nH]1)C1CCN(c2nc3ccccc3n2Cc2ccc(F)cc2)CC1,inactive
8,O=c1c(O)c(-c2ccc(O)cc2O)oc2cc(O)cc(O)c12,inactive
9,O=C(c1ccccc1)c1ccc2n1CCC2C(=O)O (stereo not given),inactive
10,Cc1cc(O)c2c(c1)C(=O)c1cc(O)cc(O)c1C2=O,inactive
11,O=C1c2c(O)cc(O)cc2OC(c2ccc(O)c(O)c2)C1O (stereo not given),inactive
12,CCCCCCCCCCCCCCCCCCCCCCO,inactive
13,CCOC(=O)C(C)Oc1cccc2c(=O)n(CC(=O)Nc3ccc4c(c3)OCCO4)ccc12 (stereo not given),inactive
14,Cc1cc(Cl)ccc1OCCCC(=O)NO,7.43 µM (active)
15,COC(=O)[C@H](Cc1ccccc1)NC(=O)[C@@H](N)CC(=O)O (H-Asp-Phe-OMe),inactive
16,COC(=O)N[C@H](C(=O)N[C@@H](Cc1ccccc1)[C@@H](O)CN(Cc1ccc(-c2ccccn2)cc1)NC(=O)[C@@H](NC(=O)OC)C(C)(C)C)C(C)(C)C,inactive
17,Clc1ccc2c(N3CCN(CCCN4CCN(c5ccnc6cc(Cl)ccc56)CC4)CC3)ccnc2c1,inactive
18,Cc1cccc(CN2CCN(C(c3ccccc3)c3ccc(Cl)cc3)CC2)c1 (stereo not given),inactive
19,CN(C)c1ccc2nc3ccc(=[N+](C)C)cc-3sc2c1,3.72 µM (active) and 2.11 µM (active)
20,CC[C@]1(O)C[C@H]2CN(CCc3c([nH]c4ccccc34)[C@@](C(=O)OC)(c3cc4c(cc3OC)N(C=O)[C@H]3[C@@](O)(C(=O)OC)[C@H](OC(C)=O)[C@]5(CC)C=CCN6CC[C@]43[C@@H]65)C2)C1,0.0335 µM (active)

row,SMILES,Potency
1,NCCCCNCCCN,inactive
2,Cc1cccc(-c2[nH]ncc2-c2ccc3ncccc3n2)n1,inactive
3,Cc1cccc(C)c1OCC(=O)N[C@@H](Cc1ccccc1)[C@@H](O)C[C@H](Cc1ccccc1)NC(=O)[C@H](C(C)C)N1CCCNC1=O,inactive
4,CNC[C@@H](O)[C@@H](O)[C@H](O)[C@H](O)CO,inactive
5,COc1c(O)cc2c(c1O)[C@@H]1O[C@H](CO)[C@@H](O)[C@H](O)[C@H]1OC2=O,inactive
6,Clc1ccc(C(Cn2ccnc2)OCc2ccsc2Cl)c(Cl)c1 (stereo not given),inactive
7,CN1CCC(=C2c3ccccc3CCc3sccc32)CC1,inactive
8,COc1cc(OC)c(C(=O)CCCN2CCCC2)c(OC)c1,inactive
9,COc1c2occc2cc2ccc(=O)oc12,inactive
10,COc1ccc2cc([C@H](C)C(=O)O)ccc2c1,inactive
11,Cc1c(OCC(F)(F)F)ccnc1CS(=O)c1nc2ccccc2[nH]1 (stereo not given),inactive
12,Cc1ncc([N+](=O)[O-])n1CC(C)O (stereo not given),inactive
13,Nc1cc(C(Cl)=C(Cl)Cl)c(S(N)(=O)=O)cc1S(N)(=O)=O,inactive
14,CC(C)c1ccc2oc3nc(N)c(C(=O)O)cc3c(=O)c2c1,inactive
15,C=CCc1cc(OC)c(O)c(C(=O)NCCO)c1,inactive
16,COc1ccccc1N1CCN(CCN(C(=O)C2CCCCC2)c2ccccn2)CC1,inactive
17,CCCc1cc(=O)[nH]c(=S)[nH]1,inactive
18,CC1(C)C(=O)N(CCN2CCC(C(=O)c3ccc(F)cc3)CC2)c2ccccc21,inactive
19,Clc1ccc(C(Cn2ccnc2)OCc2c(Cl)cccc2Cl)c(Cl)c1 (stereo not given),inactive
20,O=C(O)c1cccc(-c2noc(-c3ccccc3F)n2)c1,inactive
